Drawing on PubChem BioAssay (EPA / NIEHS), this text covers outcome and AC50 for 39 molecules.

The structures appear in SMILES notation. Results filed as inconclusive are left out. The source made the active and inactive calls. Rule for the calls: active = hit-call score of the fitted dose curve at least 0.9, where 1 is the maximum; inconclusive = response in the unintended direction; inactive = score below 0.9.

In general, AC50 refers to the midpoint of the concentration-response curve, whichever way the signal moves.

For the first assay, the target named is Cellular tumor antigen p53 (Homo sapiens) (UniProt P04637). The experiment in a line: TOX21_p53_BLA_p3_ratio: Tox21 HCT-116 p53 Agonism Beta-lactamase Assay, Ratio, Phase 3 (AID 2283596). A digest of the protocol: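 HCT116 p53-bla cells (4000/well) given compound in DMSO (217-fold dilution) after 5 h, incubated 16 h at 37C. CCF4-AM substrate 2 h at room temperature; 460/530 nm emission ratio, gain fitted against DMSO.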
Chain of Cellular tumor antigen p53 (Homo sapiens) (P04637 whole entry, looked up): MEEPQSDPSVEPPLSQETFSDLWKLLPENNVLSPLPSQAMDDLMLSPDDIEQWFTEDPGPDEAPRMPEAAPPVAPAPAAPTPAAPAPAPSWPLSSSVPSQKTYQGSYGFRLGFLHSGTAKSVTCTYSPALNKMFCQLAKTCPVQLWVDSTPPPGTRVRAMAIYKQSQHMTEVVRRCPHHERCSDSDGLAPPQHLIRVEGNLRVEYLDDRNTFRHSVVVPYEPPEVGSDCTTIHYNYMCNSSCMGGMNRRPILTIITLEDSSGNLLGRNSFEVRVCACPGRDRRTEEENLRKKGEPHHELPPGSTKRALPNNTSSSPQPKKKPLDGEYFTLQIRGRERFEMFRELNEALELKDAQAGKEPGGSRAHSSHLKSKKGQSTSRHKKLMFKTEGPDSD
Take `Nc1ccc(N=Nc2ccc(N)cc2)cc1`: the outcome was inactive.

`N[C@@H](CCC(=O)Nc1ccc([N+](=O)[O-])cc1)C(=O)O`: the outcome was inactive.

For `CC(C)NC[C@@H](O)COc1cccc2ccccc12`, the result was inactive.

`CCN(C)C(=O)Oc1cccc([C@H](C)N(C)C)c1`: the result was inactive.

Take `CN(C)CCN(Cc1ccccc1)c1ccccn1`: the outcome was inactive.

For the molecule `OCCOc1ccc(OCCO)cc1`, the outcome was inactive.

Regarding `CCOc1ccc(S(=O)(=O)O)c2cccnc12`, the result was inactive.

For `NC(=O)OCC(O)COc1ccc(Cl)cc1` (configuration not stated), the result was inactive.

Consider `O=[N+]([O-])c1ccc(Oc2ccc([N+](=O)[O-])cc2)cc1`, for which the outcome was inactive.

In the case of `CN1CCc2c(c3ccccc3n2Cc2ccccc2)C1`, the outcome was inactive.

As for `Cc1ccc(/C(=C\CN2CCCC2)c2ccccn2)cc1`, the result was inactive.

Take `Cc1cc(O)ccc1O`: the result was inactive.

Regarding `CC(C)c1ncc([N+](=O)[O-])n1C`, the result was inactive.

On to `O=C(O)CCC/C=C\C[C@@H]1[C@@H](/C=C/[C@@H](O)COc2cccc(Cl)c2)[C@H](O)C[C@@H]1O`, for which the outcome was inactive.

`Cc1cc(=O)c(C(=O)N[C@@H](C(=O)N[C@@H]2C(=O)N3C(C(=O)O)=C(CSc4nnnn4C)CS[C@H]23)c2ccc(O)cc2)c[nH]1`: the result was inactive.

On to `CCCc1nc2c(C)cc(-c3nc4ccccc4n3C)cc2n1Cc1ccc(-c2ccccc2C(=O)O)cc1`, for which the outcome was inactive.

In the case of `S=C(SSSSSSC(=S)N1CCCCC1)N1CCCCC1`, the result was inactive.

Consider `C[C@]12CC[C@@H]3c4ccc(OC(=O)c5ccccc5)cc4CC[C@H]3[C@@H]1CC[C@@H]2O`, for which the outcome was inactive.

Take `CCCCOC(=O)C(=O)Nc1cccc(-c2nn[nH]n2)c1`: the result was inactive.

In the case of `COc1ccc(-c2cc(C(F)F)nn2-c2ccc(S(N)(=O)=O)cc2)cc1F`, the result was inactive.

System in another assay: not listed separately
Briefly: TOX21_p53_BLA_p4_viability: Viability Assessment in the Tox21 HCT-116 p53 Agonism Beta-lactamase Assay, Phase 4 (AID 2283597).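 Note: hits lower the luminescence signal meaning cytotoxicity.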 A digest of the protocol:
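Cells plated, 5 h pre-incubation; DMSO compounds pinned (217-fold dilution); 16 h, 37C/5% CO2; CCF4-AM 2 h RT; CellTiter-Glo 30 min RT; luminescence read.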
Regarding `CNC(=O)[C@H](Cc1c[nH]c2ccccc12)NC(=O)[C@@H](CC(=O)NO)CC(C)C`, the outcome was inactive.

Turning to `C1CCCNCCC1`, the result was inactive.

As for `Cc1cc(C)cc([N+](=O)[O-])c1`, the call was inactive.

Take `CCNC(=O)C1CC(C)CCC1C(C)C` (configuration not stated): the call was inactive.

`O=C(O)CP(=O)(O)O`: the outcome was inactive.

In the case of `CCOC(=O)CC(=O)C(=O)OCC`, the molecule was classed as inactive.

As to `COc1cc(C(=O)NC2CCCNC2)cc(OC)c1OC` (configuration not stated), the result was inactive.

Regarding `CS(=O)(=O)c1ccc([C@@H](O)[C@@H](COC(=O)CN)NC(=O)C(Cl)Cl)cc1`, the call was inactive.

As for `CN1CCOC(c2ccccc2)c2ccccc2C1` (configuration not stated), the outcome was inactive.

`CCOC(=O)CCC(=O)O[C@H]1[C@H](O[C@@H]2[C@@H](C)[C@H](O[C@H]3C[C@@](C)(OC)[C@@H](O)[C@H](C)O3)[C@@H](C)C(=O)O[C@H](CC)[C@@](C)(O)[C@H](O)[C@@H](C)C(=O)[C@H](C)C[C@@]2(C)O)O[C@H](C)C[C@@H]1N(C)C`: the molecule was called inactive.

On to `CCN(C)C(=O)Oc1cccc([C@H](C)N(C)C)c1`, for which the molecule was classed as inactive.

With `OCCOc1ccc(OCCO)cc1`, the result was inactive.

Turning to `CN1CCc2c(c3ccccc3n2Cc2ccccc2)C1`, the result was inactive.

Consider `Cc1ccc(/C(=C\CN2CCCC2)c2ccccn2)cc1`, for which the call was inactive.

As to `S=C(SSSSSSC(=S)N1CCCCC1)N1CCCCC1`, the result was inactive.

Consider `CCCCOC(=O)C(=O)Nc1cccc(-c2nn[nH]n2)c1`, for which the outcome was inactive.

Regarding `COc1ccc(-c2cc(C(F)F)nn2-c2ccc(S(N)(=O)=O)cc2)cc1F`, the outcome was inactive.

The next assay has as its target Cellular tumor antigen p53 (Homo sapiens) (UniProt P04637). Briefly: TOX21_p53_BLA_p5_ratio: Tox21 HCT-116 p53 Agonism Beta-lactamase Assay, Ratio, Phase 5 (AID 2283599). An outline of the steps: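 HCT-116 p53-bla cells (4000/well) plated 5 h, dosed with compound (217-fold DMSO dilution) for 16 h at 37 C; CCF4-AM substrate 2 h at room temperature. Activity is the 460/530 nm emission ratio (405 nm excitation), fitted in gain-of-signal direction versus DMSO.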
`CNC(=O)[C@H](Cc1c[nH]c2ccccc12)NC(=O)[C@@H](CC(=O)NO)CC(C)C`: the result was inactive.

Regarding `CCN(CC)CCNC(=O)COc1ccc(OC)cc1`, the outcome was inactive.

`CCCOC(=O)c1ccccc1O`: the outcome was inactive.

In the case of `O=C(O)COc1ccccc1/C=N/NC(=O)c1ccncc1`, the result was inactive.

Regarding `COC(=O)C(C)O` (configuration not stated), the result was inactive.

As to `CCNC(=O)C1CC(C)CCC1C(C)C` (configuration not stated), the outcome was inactive.

With `C=CC[N@@+]12CC[C@@]34c5ccccc5N5/C=C6/[C@H]7C[C@H]8[C@@]9(CC[N@@+]8(CC=C)C/C7=C/CO)c7ccccc7N(/C=C(/[C@@H](C[C@@H]31)/C(=C\CO)C2)[C@H]54)[C@@H]69`, the outcome was inactive.

Take `NS(=O)(=O)c1cc(-c2nn[nH]n2)c(NCc2cccs2)cc1Cl`: the result was inactive.

With `COc1cc(C(=O)NC2CCCNC2)cc(OC)c1OC` (configuration not stated), the outcome was inactive.

For the molecule `CN(CCOc1ccc(NS(C)(=O)=O)cc1)CCc1ccc(NS(C)(=O)=O)cc1`, the AC50 was 37.7 µM (active).

Turning to `CCC(C)(C)CC`, the outcome was inactive.

On to `CC(=O)c1ccc(Cl)c(Cl)c1Cl`, for which the result was inactive.

On to `Nc1ccc(N=Nc2ccc(N)cc2)cc1`, for which the outcome was inactive.

As to `N[C@@H](CCC(=O)Nc1ccc([N+](=O)[O-])cc1)C(=O)O`, the result was inactive.

On to `CC(C)NC[C@@H](O)COc1cccc2ccccc12`, for which the result was inactive.

`CN(C)CCN(Cc1ccccc1)c1ccccn1`: the result was inactive.

On to `CCOc1ccc(S(=O)(=O)O)c2cccnc12`, for which the outcome was inactive.

Take `NC(=O)OCC(O)COc1ccc(Cl)cc1` (configuration not stated): the result was inactive.

Turning to `O=[N+]([O-])c1ccc(Oc2ccc([N+](=O)[O-])cc2)cc1`, the result was inactive.

As to `Cc1cc(O)ccc1O`, the result was inactive.

As to `CC(C)c1ncc([N+](=O)[O-])n1C`, the outcome was inactive.

`O=C(O)CCC/C=C\C[C@@H]1[C@@H](/C=C/[C@@H](O)COc2cccc(Cl)c2)[C@H](O)C[C@@H]1O`: the outcome was inactive.

As to `Cc1cc(=O)c(C(=O)N[C@@H](C(=O)N[C@@H]2C(=O)N3C(C(=O)O)=C(CSc4nnnn4C)CS[C@H]23)c2ccc(O)cc2)c[nH]1`, the result was inactive.

In the case of `CCCc1nc2c(C)cc(-c3nc4ccccc4n3C)cc2n1Cc1ccc(-c2ccccc2C(=O)O)cc1`, the outcome was inactive.

Turning to `C[C@]12CC[C@@H]3c4ccc(OC(=O)c5ccccc5)cc4CC[C@H]3[C@@H]1CC[C@@H]2O`, the outcome was inactive.
